A short description of assay [1]: AP1 Signaling Pathway (AID 357).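 Note: ME-180 reporter cells stimulated with EGF at its EC50 level; % is set by controls: 0 for no effect and ±100 for the full control effect.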 The following applies: ME-180 AP-1-bla reporter, EGF-induced, beta-lactamase ratio, 5 h; at 17.2 µM (top of the series) unless noted. In a few lines:
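Modulation of EGF-driven AP-1 transcription was assessed with a beta-lactamase reporter in ME-180 cells. Compound and EC50 EGF were co-incubated 5 hours at 37 °C before 2.5-hour CCF4 loading at room temperature and dual-emission reading.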

A short description of assay [2]: NFAT Signaling Pathway (AID 444).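 Note: carbachol stimulus at about its EC50 of 1 µM final; % is set by controls: 0 for no effect and ±100 for the full control effect.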 The following applies: Jurkat NFAT-bla M1, carbachol, beta-lactamase ratio, 5 h; at 17.2 µM (top of the series) unless noted. In a few lines: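 Jurkat cells carrying an NFAT-driven β-lactamase reporter and co-transfected muscarinic M1 receptor were treated with compound plus carbachol (1 uM final, an EC50 level) for 5 h at 37 °C. CCF4 loading followed for 1 h at RT; 460/530 nm ratio gave %activity.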

Assay [3] has as its target Cytochrome P450 1A2 (Homo sapiens) (UniProt P05177). In words: p450-cyp1a2 (AID 410; calls by dose curve; note: potency is the fitted concentration of half-maximal effect;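 for activity change, negative = inhibition: -100% = full effect of reference inhibitor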). In a few lines:
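20nM CYP1A2, 100uM Luciferin-ME (=Km), 100mM KPO4; cpd 10 min RT; +NADPH regen, 60 min RT; stop/detect 20 min; luminescence. Normalized to furafylline 57 uM = full inhibition.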

Assay [4] can be described thus: Stat Signaling Pathway (AID 446).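 Note: ME-180 cervical cancer cells given 40 pM IL-6 alongside compound; SIE-controlled beta-lactamase reporter measured as 460/530 nm FRET emission ratio; % is set by controls: 0 for no effect and ±100 for the full control effect.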 The following applies: ME-180 (cervical carcinoma) SIE beta-lactamase reporter, IL-6 stimulated, 5 h; at 17.2 µM (top of the series) unless noted. In a few lines: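 FRET read-out (405 nm excitation, 460/530 nm emission) of a beta-lactamase reporter under a STAT-inducible element in ME-180 cervical carcinoma cells. Cells with compound receive 40 pM IL-6 for 5 h. Values are normalised to AC90 stimulation and AC90 JAK-inhibitor controls.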

The target in assay [5] is 3',5'-cyclic-AMP phosphodiesterase 4B (Homo sapiens) (UniProt Q07343). Kind of assay: qHTS Assay for Inhibitors of PDE-IV (AID 607; active = well fitted activation curve with a large enough effect in the main read-out, with a control signal flat, not every such curve was filed as active; note: % of control where 0% means no effect). In a few lines:
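Cell-based read-out of cAMP via a modified cyclic nucleotide-gated channel and membrane potential dye (535/590 nm) in HEK293 cells expressing PDE4 endogenously. Compounds tested up to 22.9 uM final; 100 uM RO 20-1724 reference.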

For assay [6], the target named is Guanine nucleotide-binding protein G(i) subunit alpha-1 (Homo sapiens) (UniProt P63096). Kind of assay: qHTS Assay for Inhibitors of RGS12 GoLoco Motif Activity (Green Fluorophore) (AID 879; active = well fitted curve in the direction sought with a large enough effect; an effect the other way counts as inactive or inconclusive;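 note: 0% = labeled peptide with Gαi1 and full inhibition = labeled peptide alone without protein; negative values mean loss of peptide binding seen as reduced polarization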). A digest of the protocol: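 A drop in FITC polarization marked displacement of the FITC-tagged RGS12 GoLoco peptide (10 nM) from Gαi1 (50 nM). Compounds were incubated 10 min at room temperature in Tris pH 7.5 buffer containing 150 mM NaCl, 0.1 mM GDP and 0.05% NP40; unlabeled peptide titration served as control.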

In assay [7] the target is Cytochrome P450 3A4 (Homo sapiens) (UniProt P08684). Kind of assay: qHTS Assay for Inhibitors and Substrates of Cytochrome P450 3A4 (AID 884; active = well fitted curve in the direction sought with a large enough effect; an effect the other way counts as inactive or inconclusive; note: % is set by controls: 0 for no effect and ±100 for the full control effect; nearly all actives have a fitted effect of over 50% in size). A digest of the protocol: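 Luminescent readout of luciferin produced by CYP3A4 (20 nM) dealkylation of Luciferin-PPXE, 25 uM (its KM). NADPH-driven reaction ran 60 min at RT after 10 min compound preincubation; data scaled to 57 uM ketoconazole as 100% inhibition.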
Sequence of Cytochrome P450 3A4 (Homo sapiens) (P08684 whole entry, looked up): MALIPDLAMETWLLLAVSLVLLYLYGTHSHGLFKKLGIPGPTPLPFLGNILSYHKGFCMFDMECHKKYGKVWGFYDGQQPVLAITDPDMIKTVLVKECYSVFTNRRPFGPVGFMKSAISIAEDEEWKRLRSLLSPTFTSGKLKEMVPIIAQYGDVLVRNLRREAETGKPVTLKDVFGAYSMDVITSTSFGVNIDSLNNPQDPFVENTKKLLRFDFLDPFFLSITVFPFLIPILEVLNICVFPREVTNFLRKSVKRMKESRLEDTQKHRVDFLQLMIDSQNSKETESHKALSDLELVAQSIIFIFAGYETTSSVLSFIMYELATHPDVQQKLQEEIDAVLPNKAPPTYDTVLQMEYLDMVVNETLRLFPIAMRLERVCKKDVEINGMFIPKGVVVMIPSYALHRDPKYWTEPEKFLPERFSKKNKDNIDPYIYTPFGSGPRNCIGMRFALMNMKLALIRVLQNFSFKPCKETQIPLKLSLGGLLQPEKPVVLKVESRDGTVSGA

Assay [8] in a line: qHTS Assay for Identification of Small Molecule Antagonists for NFkB Signaling Pathway (AID 895; active = well fitted inhibition curve with a large enough effect in the signal ratio, with a control signal flat, not every such curve was filed as active; the % refers to the signal ratio; note: % is set by controls: 0 for no effect and ±100 for the full control effect). A digest of the protocol:
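NFkB-bla ME-180 cervical carcinoma cells with beta-lactamase reporter under NFkB response element; compounds added, then TNF alpha at 10 pM final (EC50), 5 h at 37 C. LiveBLAzer substrate 2 h, room temperature; emission 460/530 nm at 405 nm excitation.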

In assay [9] the target is Pyruvate kinase (Leishmania mexicana) (UniProt Q27686). In words: qHTS Validation Assay for Inhibitors of Leishmania Mexicana Pyruvate Kinase (AID 945; active = well fitted curve in the direction sought with a large enough effect; an effect the other way counts as inactive or inconclusive;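 note: 0% = DMSO only neutral control wells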). A digest of the protocol:
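Purified LmPYK (E451W mutant, 0.2 nM) was incubated 1 h at room temperature with 0.5 mM PEP and 0.1 mM ADP in 50 mM imidazole pH 7.2, 50 mM KCl, 7 mM MgCl2; ATP formed was read by PKLight luminescence, normalized to DMSO wells.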

For assay [10], the target named is Pyruvate kinase PKM (Homo sapiens) (UniProt P14618). Kind of assay: qHTS Assay for Activators of Human Muscle Pyruvate Kinase (AID 954; active = well fitted curve in the direction sought with a large enough effect, not every such curve was filed as active;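 note: 0% = uninhibited enzyme and -100% = no enzyme or full thiadiazolimine inhibition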). In a few lines:
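ATP production by PKM2 detected via luciferase luminescence after 1 h room-temperature reaction (0.1 nM enzyme, PEP at Km 0.5 mM, ADP 0.1 mM, pH 7.2 imidazole buffer). Inhibition scaled to no-enzyme control; activation referenced to 0.3 nM enzyme wells.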

In assay [11] the target is Alpha-galactosidase A (Homo sapiens) (UniProt P06280). Kind of assay: Counterscreen for Glucocerebrosidase Inhibitors: qHTS Assay for Human alpha-Galactosidase at pH 4.5 (AID 992; active = well fitted curve in the direction sought with a large enough effect; an effect the other way counts as inactive or inconclusive; note: 0% is about no effect). In a few lines: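 Fluorogenic 1536-well qHTS at pH 4.5 (citrate, Tween-20): 2 nM enzyme, 80 uM 4-MU-alpha-galactoside, 20 min room temperature, NaOH/glycine stop. Titration 0.7 nM to 77 uM, data normalized to no-enzyme and full-activity controls, Hill-fitted AC50.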
Sequence of Alpha-galactosidase A (Homo sapiens) (P06280 whole entry, looked up): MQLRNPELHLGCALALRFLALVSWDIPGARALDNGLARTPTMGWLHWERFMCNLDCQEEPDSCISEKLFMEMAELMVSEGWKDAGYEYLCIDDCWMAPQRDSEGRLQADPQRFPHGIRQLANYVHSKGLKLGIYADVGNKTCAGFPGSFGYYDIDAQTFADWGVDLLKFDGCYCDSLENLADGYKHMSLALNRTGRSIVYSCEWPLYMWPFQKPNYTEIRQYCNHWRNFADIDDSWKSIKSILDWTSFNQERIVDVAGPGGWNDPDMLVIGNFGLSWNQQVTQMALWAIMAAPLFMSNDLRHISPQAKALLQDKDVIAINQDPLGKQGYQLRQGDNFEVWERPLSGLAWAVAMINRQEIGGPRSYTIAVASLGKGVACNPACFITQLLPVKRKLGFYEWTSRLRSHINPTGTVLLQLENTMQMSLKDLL

Assay [12] concerns the target alpha-glucosidase (Oryza sativa, rice) (UniProt Q653V4). Kind of assay: Counterscreen for Glucocerebrosidase Inhibitors: qHTS Assay for Rice alpha-Glucosidase at pH 5.0 (AID 997; active = well fitted curve in the direction sought with a large enough effect; an effect the other way counts as inactive or inconclusive;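 note: 0% = full activity with enzyme and -100% = basal without enzyme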). In a few lines:
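Endpoint fluorogenic assay at pH 5.0: compounds (0.7 nM to 77 uM) titrated against 4 nM rice enzyme and 400 uM 4-MU-alpha-glucoside for 20 min at room temperature; NaOH/glycine stop, read ex 365/em 440 nm, Hill-fitted AC50.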

The target of assay [13] is Glucocorticoid receptor (Homo sapiens) (UniProt P04150). In words: GR-GFP Redistribution (AID 450;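 active = compounds whose dose series gives a full or clear partial fitted curve of increased nuclear translocation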; note: potency is the fitted concentration of half-maximal effect).
Sequence of Glucocorticoid receptor (Homo sapiens) (P04150 whole entry, looked up): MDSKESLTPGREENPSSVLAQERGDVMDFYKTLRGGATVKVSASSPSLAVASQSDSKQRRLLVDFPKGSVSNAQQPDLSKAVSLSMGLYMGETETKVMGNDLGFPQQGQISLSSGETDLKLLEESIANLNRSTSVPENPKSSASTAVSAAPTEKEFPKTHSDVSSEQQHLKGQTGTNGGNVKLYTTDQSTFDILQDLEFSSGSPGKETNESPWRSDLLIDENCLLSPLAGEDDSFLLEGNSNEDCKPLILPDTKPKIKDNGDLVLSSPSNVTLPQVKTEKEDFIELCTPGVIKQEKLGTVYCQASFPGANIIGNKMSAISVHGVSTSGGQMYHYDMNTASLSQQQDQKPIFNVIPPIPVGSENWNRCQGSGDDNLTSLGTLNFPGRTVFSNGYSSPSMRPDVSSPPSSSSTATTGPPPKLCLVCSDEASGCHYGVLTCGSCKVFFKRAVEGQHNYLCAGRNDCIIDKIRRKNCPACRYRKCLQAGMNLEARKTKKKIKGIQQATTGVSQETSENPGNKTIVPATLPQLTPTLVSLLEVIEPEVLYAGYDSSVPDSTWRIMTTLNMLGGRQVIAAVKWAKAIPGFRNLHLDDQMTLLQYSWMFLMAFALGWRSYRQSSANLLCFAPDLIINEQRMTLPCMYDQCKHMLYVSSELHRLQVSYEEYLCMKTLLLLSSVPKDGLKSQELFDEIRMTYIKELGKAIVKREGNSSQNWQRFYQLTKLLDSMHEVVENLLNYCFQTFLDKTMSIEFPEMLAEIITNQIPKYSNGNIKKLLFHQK
For assay [14] the target is unchanged. In words: GR-EFC Redistribution (AID 451; calls by dose curve; note: potency is the fitted concentration of half-maximal effect). The settings on record: CHO-K1 GR-EFC translocation, beta-gal luminescence, 2 h. In a few lines:
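CHO-K1 cells stably expressing nuclear-localized β-gal enzyme acceptor and GR fused C-terminally to the enzyme donor fragment; ligand-driven nuclear translocation restores β-gal by complementation. Compounds titrated up to 46 uM final, 2 h at 37 °C; luminescence read.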

The target of assay [15] is Cytochrome P450 3A4 (Homo sapiens) (UniProt P08684). In words: qHTS Assay for Activators of Cytochrome P450 3A4 (AID 885; active = well fitted curve in the direction sought with a large enough effect; an effect the other way counts as inactive or inconclusive; note: nearly all actives have a fitted effect of over 65% in size). In a few lines: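 Luminescent readout of luciferin formed from 25 uM Luciferin-PPXE (KM level) by 20 nM CYP3A4 in 200 mM KPO4, with 60 min NADPH-driven reaction at room temperature after 10 min compound exposure. Ketoconazole (57 uM) defined 100% inhibition.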

A short description of assay [16]: qHTS Assay for Identification of Small Molecule Agonists for Thrombopoietin (TPO) Signaling Pathway (AID 917; active = well fitted curve in the direction sought with a large enough effect; an effect the other way counts as inactive or inconclusive; note: % is set by controls: 0 for no effect and ±100 for the full control effect). In a few lines:
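Cell-based luciferase reporter screen. Mouse Ba/F3 line stably expressing human TPO receptor; IL-3 removed overnight before plating. Co-treatment with compound and EC50 TPO (26 pM), 24 hrs at 37 C, then luminescence.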

Assay [17] concerns the target Muscarinic acetylcholine receptor M1 (Rattus norvegicus) (UniProt P08482). Kind of assay: qHTS Assay for Antagonists of Acetylcholine Muscarinic M1 Receptor: Kinetic Measurement of Intracellular Calcium Response (AID 943; active = well fitted curve in the direction sought with a large enough effect; an effect the other way counts as inactive or inconclusive; note: potency is the fitted concentration of half-maximal effect; nearly all actives have a fitted effect of over 75% in size). In a few lines: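 Read-out: peak over basal Fluo-4 fluorescence, kinetic at 1 Hz for 4 min after EC80 carbachol (100 nM final). Rat M1-CHO cells, dye loaded 1 h at 37C, compound added 10 min before agonist.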

The target in assay [18] is Cytochrome P450 2D6 (Homo sapiens) (UniProt P10635). In words: qHTS Assay for Inhibitors and Substrates of Cytochrome P450 2D6 (AID 891; active = well fitted curve in the direction sought with a large enough effect; an effect the other way counts as inactive or inconclusive;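 note: luciferin methyl ether substrate demethylated by CYP2D6 with NADPH regeneration; % is set by controls: 0 for no effect and ±100 for the full control effect; nearly all actives have a fitted effect of over 60% in size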). In a few lines: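 Luminescent read-out of luciferin formed by 5 nM human CYP2D6 demethylating 30 uM Luciferin-ME EGE (Km level) over 60 min at room temperature after NADPH regeneration addition. Data normalized to full inhibition by 1.43 uM quinidine.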

The target of assay [19] is Ubiquitin carboxyl-terminal hydrolase 1 (Homo sapiens) (UniProt O94782). In words: Inhibitors of USP1/UAF1: Pilot qHTS (AID 504865; active = well fitted curve in the direction sought with a large enough effect; an effect the other way counts as inactive or inconclusive; note: potency is the fitted concentration of half-maximal effect; nearly all actives have a fitted effect of over 35% in size). A digest of the protocol: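 In 50mM HEPES pH 7.8 containing 0.5mM EDTA, 1mM TCEP, 0.1 mg/ml BSA and 0.01% Tween-20, 1nM USP1/UAF1 is exposed to compound for 15 min, then Ub-Rho (150nM final) is added and fluorescence is read over time.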
Sequence of Ubiquitin carboxyl-terminal hydrolase 1 (Homo sapiens) (O94782 whole entry, looked up): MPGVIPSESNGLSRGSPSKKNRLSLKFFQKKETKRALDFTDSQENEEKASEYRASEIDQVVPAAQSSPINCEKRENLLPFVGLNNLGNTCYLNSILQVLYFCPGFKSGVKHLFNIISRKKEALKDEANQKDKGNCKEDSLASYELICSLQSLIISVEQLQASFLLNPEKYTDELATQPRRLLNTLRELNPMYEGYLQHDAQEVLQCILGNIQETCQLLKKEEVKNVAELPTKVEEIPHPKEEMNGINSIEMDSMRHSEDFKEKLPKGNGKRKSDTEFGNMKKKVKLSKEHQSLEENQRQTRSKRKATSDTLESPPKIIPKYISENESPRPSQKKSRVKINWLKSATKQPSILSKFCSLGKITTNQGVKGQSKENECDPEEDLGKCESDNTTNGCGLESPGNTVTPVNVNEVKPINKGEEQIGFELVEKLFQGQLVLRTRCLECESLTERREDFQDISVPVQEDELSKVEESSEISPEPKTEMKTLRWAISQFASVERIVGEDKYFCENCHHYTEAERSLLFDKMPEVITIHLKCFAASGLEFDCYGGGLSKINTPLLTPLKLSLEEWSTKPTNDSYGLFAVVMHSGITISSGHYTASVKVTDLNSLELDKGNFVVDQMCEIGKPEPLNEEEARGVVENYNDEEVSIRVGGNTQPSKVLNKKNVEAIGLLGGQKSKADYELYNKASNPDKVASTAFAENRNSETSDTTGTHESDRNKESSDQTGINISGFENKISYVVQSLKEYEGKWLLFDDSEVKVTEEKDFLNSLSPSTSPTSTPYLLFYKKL

Assay [20] has as its target Mitogen-activated protein kinase 10 (Mus musculus) (UniProt Q61831). Kind of assay: JNK3 AlphaScreen Assay (AID 530). A digest of the protocol: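 Biotinylated GST-cJun(1-79) served as substrate for JNK3 in HepG2 lysates stimulated with IL-1beta and TNF-alpha. ATP was 10 uM final, pH 7.6. Ser73 phosphorylation was quantified by AlphaScreen (680 nm excitation).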

Each structure is given as a SMILES string. Unmarked numbers belong to inactive results. Results filed as inconclusive are left out. Calls of active or inactive are those of the source. Unless noted, calls come from the whole dose curve; as a rule, active = well fitted curve in either direction with a large enough effect (not every such curve was filed as active); inconclusive = small, poorly fitted or top-dose-only effect, or another doubt; inactive = flat fitted curve, though single readings scatter.

Sequence of 3',5'-cyclic-AMP phosphodiesterase 4B (Homo sapiens) (Q07343 whole entry, looked up): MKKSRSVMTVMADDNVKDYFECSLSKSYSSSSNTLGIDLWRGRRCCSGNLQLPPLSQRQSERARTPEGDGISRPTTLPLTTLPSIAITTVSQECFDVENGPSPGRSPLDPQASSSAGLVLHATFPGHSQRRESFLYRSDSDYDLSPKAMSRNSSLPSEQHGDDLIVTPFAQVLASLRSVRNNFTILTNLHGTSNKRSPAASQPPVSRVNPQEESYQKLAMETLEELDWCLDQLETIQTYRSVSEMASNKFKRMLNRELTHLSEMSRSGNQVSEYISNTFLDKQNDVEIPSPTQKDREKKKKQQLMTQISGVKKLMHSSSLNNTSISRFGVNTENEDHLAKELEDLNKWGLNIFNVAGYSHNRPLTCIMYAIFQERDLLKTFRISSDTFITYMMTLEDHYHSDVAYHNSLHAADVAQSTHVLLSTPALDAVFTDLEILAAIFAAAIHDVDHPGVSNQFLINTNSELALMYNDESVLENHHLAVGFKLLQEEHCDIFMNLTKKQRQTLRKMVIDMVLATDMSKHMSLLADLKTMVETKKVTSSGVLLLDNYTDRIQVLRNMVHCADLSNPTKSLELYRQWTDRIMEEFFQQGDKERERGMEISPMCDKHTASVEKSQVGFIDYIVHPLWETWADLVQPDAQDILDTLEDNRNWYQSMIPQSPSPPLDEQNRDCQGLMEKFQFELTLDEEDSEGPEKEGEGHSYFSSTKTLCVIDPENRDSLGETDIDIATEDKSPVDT
Sequence of Cytochrome P450 1A2 (Homo sapiens) (P05177 whole entry, looked up): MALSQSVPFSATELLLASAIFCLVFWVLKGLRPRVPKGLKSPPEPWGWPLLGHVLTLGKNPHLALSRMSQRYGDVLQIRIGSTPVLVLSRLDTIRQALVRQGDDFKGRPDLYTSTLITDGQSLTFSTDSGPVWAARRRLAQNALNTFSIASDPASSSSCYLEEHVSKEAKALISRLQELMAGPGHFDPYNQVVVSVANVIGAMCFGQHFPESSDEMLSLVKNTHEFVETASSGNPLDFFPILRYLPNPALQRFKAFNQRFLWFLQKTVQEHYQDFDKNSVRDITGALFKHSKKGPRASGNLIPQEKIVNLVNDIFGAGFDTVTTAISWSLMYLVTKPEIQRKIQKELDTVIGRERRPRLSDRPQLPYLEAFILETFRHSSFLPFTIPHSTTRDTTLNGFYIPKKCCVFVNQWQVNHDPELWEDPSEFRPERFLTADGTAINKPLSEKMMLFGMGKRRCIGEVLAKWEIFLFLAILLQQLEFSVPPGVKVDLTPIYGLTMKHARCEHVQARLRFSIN
Sequence of Pyruvate kinase (Leishmania mexicana) (Q27686 2-499 E452W): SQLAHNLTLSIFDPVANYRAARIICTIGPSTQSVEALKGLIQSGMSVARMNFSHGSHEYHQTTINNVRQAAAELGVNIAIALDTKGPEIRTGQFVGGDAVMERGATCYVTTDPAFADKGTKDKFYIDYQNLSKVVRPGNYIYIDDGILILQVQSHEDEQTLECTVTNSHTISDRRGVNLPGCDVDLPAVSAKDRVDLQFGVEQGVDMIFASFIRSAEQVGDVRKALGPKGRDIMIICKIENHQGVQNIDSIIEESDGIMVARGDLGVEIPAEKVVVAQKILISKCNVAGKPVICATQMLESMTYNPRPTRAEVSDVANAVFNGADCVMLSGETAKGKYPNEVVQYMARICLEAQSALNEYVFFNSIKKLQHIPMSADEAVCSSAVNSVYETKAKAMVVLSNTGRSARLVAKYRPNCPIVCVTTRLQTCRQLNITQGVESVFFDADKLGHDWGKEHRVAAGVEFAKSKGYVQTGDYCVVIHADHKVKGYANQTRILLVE
Sequence of Pyruvate kinase PKM (Homo sapiens) (P14618 whole entry, looked up): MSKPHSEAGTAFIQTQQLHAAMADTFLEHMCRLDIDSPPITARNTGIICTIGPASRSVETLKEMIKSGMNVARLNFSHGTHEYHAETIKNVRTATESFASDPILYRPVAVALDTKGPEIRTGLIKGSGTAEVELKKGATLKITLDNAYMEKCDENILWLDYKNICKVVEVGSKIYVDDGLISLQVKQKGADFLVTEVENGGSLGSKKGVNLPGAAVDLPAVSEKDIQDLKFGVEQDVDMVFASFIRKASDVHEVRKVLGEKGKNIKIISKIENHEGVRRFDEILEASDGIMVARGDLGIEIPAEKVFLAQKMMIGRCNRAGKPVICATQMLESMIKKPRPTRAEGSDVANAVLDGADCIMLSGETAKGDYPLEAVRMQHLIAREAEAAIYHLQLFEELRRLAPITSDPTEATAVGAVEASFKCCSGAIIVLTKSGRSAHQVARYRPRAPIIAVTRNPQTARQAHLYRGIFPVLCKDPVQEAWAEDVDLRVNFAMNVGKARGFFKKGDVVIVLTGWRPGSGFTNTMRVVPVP

Take `CC(C)c1nc2n[nH]c(N)c2c2c1CCC2`: the activity change, negative = inhibition in [1] was 3.28%; in assay [2], 9.31%.

On to `C/C=C1\C(=O)C[C@@H]2[C@@H]3CCC4=CC(=O)CC[C@@]4(C)[C@H]3CC[C@@]12C`, for which, in [1], the activity change, negative = inhibition was 13.9% [at 38 µM]. Moreover, the Potency result in assay [3], in [5], in assay [7], in [8] and in assay [9] was “inactive” each time. Further, the activity, negative = inhibition in [4] is 7.49% [at 38 µM]. Besides, the outcome in [6], in assay [10], in assay [11] and in assay [12] was inactive.

As to `COCCOCCOCCC(=O)NC1CC2CCC1(C)C2(C)C` (configuration not stated), the activity change, negative = inhibition in [1] was 13.7%; in [2], 0.73%. Moreover, in assay [4], the activity, negative = inhibition was -0.452%.

Regarding `CC(=O)OC12CC3CC(C1)C(=NO)C(C3)C2`, the activity change, negative = inhibition in assay [1] was 9.34%; in assay [2] it was 1.23%. The activity, negative = inhibition in [4] was 13.8%.

For `CC1CCN(CC[C@@H]2CCCN2S(=O)(=O)c2cccc(O)c2)CC1`, the activity change, negative = inhibition in [1] was 2.33% [at 38 µM]. Also, the Potency result in assay [3], in [5], in assay [15], in assay [16] and in assay [9] was “inactive” in each case. The activity, negative = inhibition in [4] was -6.42% [at 38 µM]. The Potency in assay [13] was more than 46 µM; in [14] it was more than 46 µM; in [17], 14.1 µM (active). Besides, the call in assay [10], in assay [11] and in assay [12] was inactive.

`CCOC(=O)CSC1=C(C#N)C(c2ccc(C)cc2)C(C(=O)OC)C(=O)N1` (configuration not stated): the values for the activity change, negative = inhibition in assay [1] and in assay [2] were 8.51% and 6.97%, respectively. Further, the activity, negative = inhibition in [4] was -7.08%.

With `CC(NC(=O)Nc1cccnc1)(C(F)(F)F)C(F)(F)F`, the activity change, negative = inhibition was -12.1% in [1] and -11.5% in [2].

Take `COc1cccc2c1C(=O)c1c(O)c3c(c(O)c1C2=O)C[C@](O)(C(C)=O)C[C@H]3O[C@@H]1C[C@H](N)[C@H](O)[C@H](C)O1`: the activity change, negative = inhibition in assay [1] was -116% (active). Further, the Potency result in assay [3], in assay [5], in assay [15] and in assay [18] was “inactive” throughout. In addition, the Potency in [13] is more than 20.6 µM; in [19], 31.6 µM (active).

In the case of `N#Cc1ccc(OC(=O)c2ccc(N=C(N)N)cc2)cc1`, the activity change, negative = inhibition in assay [1] is -0.971% [at 7.69 µM]; in [20] it was 1.07% [at 11.4 µM]. Also, the Potency in assay [3] is 2.51 µM (active). Also, in assay [4], the activity, negative = inhibition was -5.61% [at 7.69 µM]. In assay [5], the Potency result is “inactive”.

`CO[C@H]1C[C@@H]2CC[C@@H](C)[C@@](O)(O2)C(=O)C(=O)N2CCCC[C@H]2C(=O)O[C@H]([C@H](C)C[C@@H]2CC[C@@H](O)[C@H](OC)C2)CC(=O)[C@H](C)C=C(C)[C@@H](O)[C@@H](OC)C(=O)[C@H](C)C[C@H](C)C=CC=CC=C1C`: the activity change, negative = inhibition was 6.13% in assay [1] and 24.7% in assay [2]. The activity, negative = inhibition in [4] was -28.8%.

The values above are taken from PubChem BioAssay (NCATS).
